Source: PubChem BioAssay (Tox21)
A number with no mark means an inactive call. Inconclusive results are not listed. Where a call stands in place of a potency, no number is given. Active and inactive are the calls of the source. The call rests on the fitted dose curve; in most records, active means well fitted curve in the direction sought with a large enough effect in the repeat runs; inconclusive means weak or mixed curves; inactive means no such curve, though single readings can be large; an effect the other way counts as inactive or inconclusive.

Columns and labels:
[1] = qHTS RealTime-Glo MT Cell Viability Assay in HEK293 cells - 0 hour (AID 1224880); further: nearly all actives have a fitted effect of over 45% in size; further: potency means the concentration at half of the fitted maximal effect; on activity change, negative = cytotoxicity: top concentration of the series differs between compounds
Outline: (§1)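 Tox21 screen in HEK293 using RealTime-Glo MT chemistry, with cells and reagent co-dispensed. Luminescence proportional to viable cell number was captured at intervals during 40 h compound exposure at 37 C.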

[2] = A CellTox Green Cytotoxicity Assay to monitor cytotoxicity in HEK293 cells - 32 hour (AID 1224881); further: nearly all actives have a fitted effect of over 40% in size; further: potency means the concentration at half of the fitted maximal effect
Outline: (§2)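 Seeding of HEK293 cells together with cytotoxicity dye preceded a 5 h incubation at 37 C/5% CO2. Test compounds in DMSO were then added and fluorescence monitored across 40 h.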

[3] = A CellTox Green Cytotoxicity Assay to monitor cytotoxicity in HepG2 cells - 0 hour (AID 1224882); further: nearly all actives have a fitted effect of over 35% in size; further: potency means the concentration at half of the fitted maximal effect
Outline: (§3)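 Nonlytic assay: viable cells exclude the dye, so fluorescence scales with cell death. HepG2 at 600 cells/well, compounds added after 5 h, signal read across 40 h.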

[4] = A CellTox Green Cytotoxicity Assay to monitor cytotoxicity in HepG2 cells - 32 hour (AID 1224883); further: nearly all actives have a fitted effect of over 50% in size; further: potency means the concentration at half of the fitted maximal effect
Outline: as §3

[5] = A CellTox Green Cytotoxicity Assay to monitor cytotoxicity in HEK293 cells - 8 hour (AID 1224884); further: nearly all actives have a fitted effect of over 35% in size; further: potency means the concentration at half of the fitted maximal effect
Outline: as §2

[6] = qHTS RealTime-Glo MT Cell Viability Assay in HepG2 cells - 16 hour (AID 1224885); further: nearly all actives have a fitted effect of over 50% in size; further: potency means the concentration at half of the fitted maximal effect
Outline: (§4)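 HepG2 suspension premixed with RealTime-Glo reagents is plated at 600 cells per well and left 5 h at 37 C/5% CO2. Compounds in DMSO then go in, and bioluminescence reflecting viable cell number is recorded over 40 h.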

[7] = qHTS RealTime-Glo MT Cell Viability Assay in HEK293 cells - 24 hour (AID 1224886); further: top concentration of the series differs between compounds; nearly all actives have a fitted effect of over 50% in size
Outline: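 Reads taken at 0, 8, 16, 24, 32 and 40 h from the same wells. HEK293 cells (600/well) carried RealTime-Glo reagents from seeding, with compound added after a 5 h settle at 37 C.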

[8] = qHTS RealTime-Glo MT Cell Viability Assay in HEK293 cells - 8 hour (AID 1224887); further: top concentration of the series differs between compounds; nearly all actives have a fitted effect of over 50% in size
Outline: as §1

[9] = A CellTox Green Cytotoxicity Assay to monitor cytotoxicity in HEK293 cells - 16 hour (AID 1224888); further: nearly all actives have a fitted effect of over 35% in size; further: potency means the concentration at half of the fitted maximal effect
Outline: as §2

[10] = qHTS RealTime-Glo MT Cell Viability Assay in HepG2 cells - 0 hour (AID 1224889); further: nearly all actives have a fitted effect of over 50% in size; further: potency means the concentration at half of the fitted maximal effect
Outline: as §4

Structure (SMILES) | Potency [1] | Potency [2] | Potency [3] | Potency [4] | Potency [5] | Potency [6] | Potency [7] | Potency [8] | Potency [9] | Potency [10] | activity change, negative = cytotoxicity [1] | activity change, negative = cytotoxic [6] | activity change, negative = cytotoxicity [8] | activity change, negative = cytotoxicity [10]
c1ccc2sc(SN(C3CCCCC3)C3CCCCC3)nc2c1 | inactive | inactive | inactive | inactive | inactive | inactive | inactive | inactive | inactive | inactive | – | – | – | –
O=C1CCCCCCCCCCOCCCCO1 | inactive | 49 µM (active) | inactive | inactive | inactive | inactive | inactive | inactive | inactive | inactive | – | – | – | –
O=C1Cc2cc(Cl)ccc2N1 | inactive | inactive | inactive | inactive | inactive | inactive | inactive | – | inactive | inactive | – | – | – | –
O=C(Cn1ccnc1[N+](=O)[O-])NCCO | inactive | inactive | inactive | inactive | inactive | inactive | inactive | inactive | inactive | inactive | – | – | – | –
Cc1cc(=O)c2c(O)c3c(O)cc(=O)c4c3c3c(cc(O)c1c23)C(C)(C)C=4O | – | 5.22 µM (active) | 4.65 µM (active) | 4.14 µM (active) | 7.37 µM (active) | – | – | – | 7.37 µM (active) | – | 0.327% [at 15.8 µM] | -19% [at 15.8 µM] | 3.53% [at 15.8 µM] | -2.14% [at 15.8 µM]
COC(=O)CCS | inactive | inactive | inactive | inactive | inactive | inactive | inactive | – | inactive | inactive | – | – | – | –
Cc1c(C)c2c(c(C)c1OC(=O)CCC(=O)OCCO)CC[C@@](C)(CCC[C@H](C)CCC[C@H](C)CCCC(C)C)O2 | inactive | inactive | inactive | inactive | inactive | inactive | inactive | inactive | inactive | inactive | – | – | – | –
O=C(O)c1cccc(-c2noc(-c3ccccc3F)n2)c1 | inactive | inactive | inactive | inactive | inactive | inactive | inactive | inactive | inactive | inactive | – | – | – | –
C=C1CCC2CC1C2(C)C (configuration not stated) | inactive | inactive | inactive | inactive | inactive | inactive | inactive | inactive | – | inactive | – | – | – | –
C[C@H]1C[C@H](O)c2ccsc2S1(=O)=O | inactive | inactive | inactive | inactive | inactive | inactive | inactive | inactive | – | inactive | – | – | – | –
CCC(C)(C)OC | inactive | inactive | inactive | inactive | inactive | inactive | inactive | inactive | – | inactive | – | – | – | –
CC(C)=CCC/C(C)=C/CC/C(C)=C/CCC(=O)OC/C=C(\C)CCC=C(C)C | inactive | inactive | inactive | inactive | inactive | inactive | inactive | inactive | – | inactive | – | – | – | –
Cc1ccc2c(Br)cc(Br)c(O)c2n1 | inactive | inactive | inactive | inactive | inactive | inactive | – | inactive | inactive | inactive | – | – | – | –
C/C=C\C/C=C/CCCCCCCCOC(C)=O | inactive | inactive | inactive | inactive | inactive | inactive | inactive | – | inactive | – | – | – | – | –
CCOC(=O)C1=C(C)NC(C)=C(C(=O)OC)C1c1cccc(Cl)c1Cl (configuration not stated) | 5.35 µM (active) | inactive | inactive | inactive | inactive | 19 µM (active) | – | inactive | inactive | 6.74 µM (active) | – | – | – | –
Cc1ccccc1S | inactive | inactive | inactive | inactive | inactive | inactive | – | inactive | inactive | – | – | – | – | –
CCC(OCCCOC)OC(C)=O (configuration not stated) | inactive | inactive | inactive | inactive | inactive | inactive | inactive | inactive | inactive | inactive | – | – | – | –
C=C1c2cccc(O)c2C(O)=C2C(=O)[C@]3(O)C(O)=C(C(N)=O)C(=O)[C@@H](N(C)C)[C@@H]3[C@@H](O)[C@H]12 | inactive | inactive | inactive | inactive | inactive | inactive | inactive | inactive | inactive | inactive | – | – | – | –
C=CC(=O)[O-].C=CC(=O)[O-].[Zn+2] | inactive | inactive | inactive | inactive | inactive | inactive | inactive | inactive | inactive | inactive | – | – | – | –
CCCCN(CCCC)C(C(N)=O)c1ccc(OC)cc1 (configuration not stated) | inactive | inactive | inactive | inactive | inactive | inactive | inactive | inactive | inactive | inactive | – | – | – | –
Cc1cccc(O)c1N | inactive | inactive | inactive | inactive | inactive | inactive | inactive | inactive | – | inactive | – | – | – | –
CC1CC(OC(=O)C(O)c2ccccc2)CC(C)(C)N1C (configuration not stated) | inactive | inactive | inactive | inactive | inactive | inactive | – | inactive | inactive | inactive | – | – | – | –
CC(=O)Nc1cc(S(=O)(=O)O)cc2cc(S(=O)(=O)O)c(N=Nc3ccccc3)c(O)c12 | inactive | inactive | inactive | inactive | inactive | inactive | inactive | inactive | – | inactive | – | – | – | –
c1ccc2c(c1)CCc1ccccc1N2 | inactive | 49.2 µM (active) | inactive | inactive | inactive | inactive | – | inactive | inactive | inactive | – | – | – | –
CC(=O)OCC[N+](C)(C)C | inactive | inactive | inactive | inactive | inactive | inactive | inactive | inactive | – | inactive | – | – | – | –
